A short description of assay [1]: ATG_PBREM_CIS: Attagene CIS-FACTORIAL HepG2 Assay for human Phenobarbital-responsive Enhancer Module (PBREM) (AID 2282955). The note with it: HepG2 PBREM cis-reporter, Attagene multiplexed transcription; actives raise or lower the signal. In a few lines: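 Readout: reporter mRNA, fluorescent RT-PCR fragments separated by capillary electrophoresis. System: HepG2 transiently transfected with cis-regulated reporter units. Exposure: 24 h. Analysis: bidirectional, DMSO baseline.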

In assay [2] the target is Paired box protein Pax-6 (Homo sapiens) (UniProt P26367). Description: ATG_Pax6_CIS: Attagene CIS-FACTORIAL HepG2 Assay for human Paired Box 6 (PAX6) (AID 2282956). The note with it: HepG2 CIS-FACTORIAL PAX6 reporter transcription, RNA readout; actives raise or lower the signal. The gist of the method: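 Values derive from bidirectional curve fitting of reporter mRNA signal relative to DMSO. HepG2 cells bearing transfected cis-regulated MRTUs were exposed for 24 h; transcripts were read by RT-PCR and capillary electrophoresis.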
Chain of Paired box protein Pax-6 (Homo sapiens) (P26367 whole entry, looked up): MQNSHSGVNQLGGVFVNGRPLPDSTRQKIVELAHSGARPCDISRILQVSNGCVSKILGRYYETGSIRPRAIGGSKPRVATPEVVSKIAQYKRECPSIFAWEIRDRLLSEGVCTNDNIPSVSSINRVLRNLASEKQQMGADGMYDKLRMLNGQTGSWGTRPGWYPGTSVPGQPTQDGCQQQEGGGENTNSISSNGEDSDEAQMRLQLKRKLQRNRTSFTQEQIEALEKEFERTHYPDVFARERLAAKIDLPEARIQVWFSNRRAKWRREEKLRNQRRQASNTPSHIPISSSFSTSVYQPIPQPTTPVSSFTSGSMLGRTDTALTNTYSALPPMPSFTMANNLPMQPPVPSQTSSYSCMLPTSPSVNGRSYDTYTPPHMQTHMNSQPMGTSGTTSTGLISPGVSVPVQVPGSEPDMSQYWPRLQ

Assay [3] is described as follows: ATG_PXRE_CIS: Attagene CIS-FACTORIAL HepG2 Assay for human Pregnane X Receptor Element (PXRE) (AID 2282957). The note with it: HepG2 Attagene CIS-FACTORIAL PXRE reporter, mRNA; actives raise or lower the signal. The gist of the method:
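Endogenous transcription factor activity in HepG2 was gauged through induction of reporter mRNA driven by a cis-regulating promoter element, sampled 24 h post-treatment. Activity was fitted in both directions against DMSO negative control.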

Assay [4] is described as follows: ATG_PPRE_CIS: Attagene CIS-FACTORIAL HepG2 Assay for human Peroxisome Proliferator-activated Response Element (PPRE) (AID 2282958). The note with it: HepG2 PPRE cis-element reporter, Attagene transcription factor profiling; actives raise or lower the signal. In a few lines: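 After human HepG2 hepatoma cells were transiently transfected with cis-promoter reporter constructs, they were exposed to test chemicals for 24 hours. Reporter RNA was then reverse-transcribed, PCR-amplified, FAM-labeled, HpaI-digested and quantified by capillary electrophoresis.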

The nature of assay [5]: ATG_RORE_CIS: Attagene CIS-FACTORIAL HepG2 Assay for human RAR-related Orphan Receptor Element (RORE) (AID 2282959). The note with it: HepG2 Attagene cis-factorial RORE reporter, mRNA; actives raise or lower the signal. In a few lines: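 Measured here: transcript induction of a cis-regulated reporter in HepG2 cells transiently transfected via FuGene 6. After 24 h, RNA was processed by RT-PCR and fluorescent capillary electrophoresis; DMSO defined baseline activity.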

A short description of assay [6]: ATG_Sox_CIS: Attagene CIS-FACTORIAL HepG2 Assay for human SRY-box transcription factor (SOX) (AID 2282960). The note with it: HepG2 Attagene cis-factorial SOX reporter, mRNA; actives raise or lower the signal. In a few lines:
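Using transiently transfected HepG2 cells, reporter transcription driven by cis elements was assessed 24 h after dosing. Signal was fluorescence of capillary-separated RT-PCR products, with DMSO defining baseline activity.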

The target in assay [7] is Transcription factor Sp1 (Homo sapiens) (UniProt P08047). The assay is described as follows: ATG_Sp1_CIS: Attagene CIS-FACTORIAL HepG2 Assay for human Specificity Protein 1 (Sp1) (AID 2282961). The note with it: HepG2 Sp1 cis-reporter transcription, actives raise or lower the signal. In a few lines:
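After transient transfection of HepG2 cells with cis-promoter reporter units and 24 h chemical treatment, reporter transcripts were quantified by RT-PCR and capillary electrophoresis fluorescence. Gain- and loss-of-signal fitted against DMSO.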

The nature of assay [8]: ATG_SREBP_CIS: Attagene CIS-FACTORIAL HepG2 Assay for human Sterol Regulatory Element Binding (SREBP) (AID 2282962). The note with it: HepG2 Attagene cis-factorial SREBP reporter, mRNA; actives raise or lower the signal. The gist of the method:
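Values derive from bidirectional curve fitting with DMSO as baseline. The underlying measurement is reporter mRNA from cis-element-regulated units in transiently transfected HepG2, quantified by RT-PCR and capillary electrophoresis after 24 h exposure.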

In assay [9] the target is Signal transducer and activator of transcription 3 (Homo sapiens) (UniProt P40763). The assay is described as follows: ATG_STAT3_CIS: Attagene CIS-FACTORIAL HepG2 Assay for human Signal Transducer and Activator of Transcription 3 (STAT3) (AID 2282963). The note with it: HepG2, Attagene cis-factorial STAT3 reporter transcription; actives raise or lower the signal. In a few lines:
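Uses human liver HepG2 transiently carrying cis-regulated reporter transcription units. Following 24 h dosing, reporter mRNA induction was detected by RT-PCR and capillary electrophoresis, analysed bidirectionally versus DMSO.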

The nature of assay [10]: ATG_TA_CIS: Attagene CIS-FACTORIAL HepG2 Assay for human TA Basal Promoter (AID 2282964). The note with it: HepG2 Attagene CIS-factorial TA basal promoter reporter; actives raise or lower the signal. The gist of the method: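 HepG2 cells transiently transfected with multiple reporter units under cis promoter elements, reporting endogenous transcription factor activity; this endpoint tracks the TA basal promoter as background control. Reporter mRNA after 24 h dosing measured by RT-PCR/capillary electrophoresis; bidirectional fits versus DMSO.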

Where “and” joins values, the source holds several entries; their conditions need not be identical. Identical values can stand only once. Where a structure was tested more than once in an assay, its records may differ in their call. Calls of active or inactive are those of the source. The calls were made as follows: active = hit-call score of the fitted dose curve at least 0.9, where 1 is the maximum; inactive = score below 0.9.

Chain of Transcription factor Sp1 (Homo sapiens) (P08047 whole entry, looked up): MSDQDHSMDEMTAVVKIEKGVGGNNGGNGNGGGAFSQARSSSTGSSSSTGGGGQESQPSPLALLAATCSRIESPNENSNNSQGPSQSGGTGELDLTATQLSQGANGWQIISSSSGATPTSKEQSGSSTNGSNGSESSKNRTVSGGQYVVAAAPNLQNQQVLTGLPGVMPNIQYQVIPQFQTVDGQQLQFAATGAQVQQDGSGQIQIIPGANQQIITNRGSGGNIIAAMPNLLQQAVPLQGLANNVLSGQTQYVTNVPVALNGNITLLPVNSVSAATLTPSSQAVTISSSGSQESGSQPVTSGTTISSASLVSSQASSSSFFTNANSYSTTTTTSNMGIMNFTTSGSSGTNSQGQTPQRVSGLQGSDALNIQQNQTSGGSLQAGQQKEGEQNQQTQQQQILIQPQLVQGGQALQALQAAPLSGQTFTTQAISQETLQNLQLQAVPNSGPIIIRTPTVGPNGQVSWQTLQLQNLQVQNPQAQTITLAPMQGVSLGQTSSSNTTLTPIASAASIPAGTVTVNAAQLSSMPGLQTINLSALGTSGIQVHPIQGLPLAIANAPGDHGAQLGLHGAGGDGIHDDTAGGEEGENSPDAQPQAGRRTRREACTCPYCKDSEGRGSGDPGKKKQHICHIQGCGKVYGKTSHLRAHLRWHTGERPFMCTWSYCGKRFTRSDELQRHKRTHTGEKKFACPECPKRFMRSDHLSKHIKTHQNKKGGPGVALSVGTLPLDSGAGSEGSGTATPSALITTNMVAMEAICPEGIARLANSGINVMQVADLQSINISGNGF
Chain of Signal transducer and activator of transcription 3 (Homo sapiens) (P40763 whole entry, looked up): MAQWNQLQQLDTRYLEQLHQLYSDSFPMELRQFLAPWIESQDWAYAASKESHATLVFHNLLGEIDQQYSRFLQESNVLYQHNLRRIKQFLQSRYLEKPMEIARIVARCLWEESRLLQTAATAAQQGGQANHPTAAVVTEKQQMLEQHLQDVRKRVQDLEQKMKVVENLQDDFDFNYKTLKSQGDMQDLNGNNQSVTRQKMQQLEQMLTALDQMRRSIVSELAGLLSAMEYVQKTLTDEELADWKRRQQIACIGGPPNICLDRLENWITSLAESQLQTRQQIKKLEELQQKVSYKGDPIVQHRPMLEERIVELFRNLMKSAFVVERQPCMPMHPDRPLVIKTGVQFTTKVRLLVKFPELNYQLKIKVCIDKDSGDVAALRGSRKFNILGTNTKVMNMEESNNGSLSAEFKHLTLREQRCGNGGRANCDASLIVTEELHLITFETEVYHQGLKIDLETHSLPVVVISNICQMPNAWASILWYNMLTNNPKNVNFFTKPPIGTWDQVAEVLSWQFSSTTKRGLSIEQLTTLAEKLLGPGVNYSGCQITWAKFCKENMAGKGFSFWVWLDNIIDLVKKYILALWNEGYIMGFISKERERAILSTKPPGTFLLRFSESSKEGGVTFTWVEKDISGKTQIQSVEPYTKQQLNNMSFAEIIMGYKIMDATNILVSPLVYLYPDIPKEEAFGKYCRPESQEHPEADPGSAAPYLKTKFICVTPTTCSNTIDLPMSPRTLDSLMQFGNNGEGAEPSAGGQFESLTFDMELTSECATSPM

Usually AC50 stands for the concentration at which the activity in the assay is half-maximal. For the compound `CCCCCCCCCCCCS`, the outcome in assay [1], in assay [2], in assay [4], in assay [5], in [6] and in assay [7] was inactive. Moreover, the result in assay [9] and in assay [10] was inactive. Besides, the AC50 in assay [3] and in assay [8] was 33.4 µM (active) each time.
For the compound `CCC(CC)CO`, the outcome in assay [1], in assay [2], in assay [3], in assay [4], in assay [5] and in assay [6] was inactive. Further, the outcome in [7], in assay [8], in assay [9] and in assay [10] was inactive.
In the case of `CC(C)(C)c1cc(CCC(=O)OCCSCCOC(=O)CCc2cc(C(C)(C)C)c(O)c(C(C)(C)C)c2)cc(C(C)(C)C)c1O`, the outcome in assay [1], in assay [2], in assay [3], in assay [4], in assay [5] and in assay [6] was inactive. Moreover, the call in [7], in assay [8], in assay [9] and in assay [10] was inactive.
For `O=C(O)c1cc2ccccc2cc1O`, the outcome in [1], in assay [2], in assay [5], in [6], in assay [7] and in [8] was inactive. Further, the result in assay [9] and in assay [10] was inactive. Besides, the AC50 in assay [3] was 54.4 µM (active); in assay [4] it was 52 µM (active).
Take `COc1cc(OC)c2ccc(=O)oc2c1`: the result in assay [1], in assay [2], in assay [3], in [4], in assay [5] and in [6] was inactive. Moreover, the result in assay [7], in [8], in assay [9] and in assay [10] was inactive.
With `C=C1CC[C@H]2O[C@]2(C)CC[C@@H]2[C@@H]1CC2(C)C`, the result in assay [1], in [2], in assay [3], in assay [4], in assay [5] and in assay [6] was inactive. Further, the result in [7], in [8], in [9] and in assay [10] was inactive.
In the case of `CCC(C)COC(=O)CC(C)C` (stereo not drawn), the outcome in assay [1], in assay [2], in assay [3], in assay [4], in assay [5] and in assay [6] was inactive. Besides, the result in assay [7], in assay [8], in assay [9] and in assay [10] was inactive.
Take `CC(=O)C1C(=O)C=C(C)OC1=O` (stereo not drawn): the result in assay [1], in [2], in assay [3], in assay [4], in assay [5] and in [6] was inactive. Besides, the compound was called inactive in assay [7], in [8], in assay [9] and in assay [10].
With `CCOC(=O)C=Cc1ccccc1`, the outcome in [1], in assay [2], in [4], in assay [5], in [6] and in assay [7] was inactive. In addition, the call in [8], in assay [9] and in assay [10] was inactive. In addition, the AC50 in assay [3] is 27.8 µM (active).
For `O=C(O)c1ccc(C(=O)O)c(C(=O)O)c1`, the result in assay [1], in [2], in assay [3], in [4], in [5] and in [6] was inactive. Besides, the outcome in [7], in [8], in [9] and in assay [10] was inactive.
With `CCCCCC#CC(=O)OC`, the result in [1], in assay [2], in assay [4], in assay [5], in assay [6] and in [7] was inactive. Also, the call in [8], in assay [9] and in assay [10] was inactive. Further, the AC50 in assay [3] is 20.2 µM (active).
Take `CC(C)CCOC(=O)CC(C)C`: the outcome in assay [1], in assay [2], in assay [3], in assay [4], in assay [5] and in [6] was inactive. The outcome in assay [7], in assay [8], in [9] and in [10] was inactive.
Consider `N#CCCNCCC#N`, for which the outcome in assay [1], in [2], in assay [3], in assay [4], in [5] and in assay [6] was inactive. For the same compound, the outcome in assay [7], in assay [8], in assay [9] and in [10] was inactive.
Regarding `CCCCCc1cccc(=O)o1`, the result in [1], in [2], in assay [4], in assay [5], in [6] and in assay [7] was inactive. The call in assay [8], in [9] and in [10] was inactive. Further, the AC50 in assay [3] is 25.1 µM (active).
On to `C[C@]12CC[C@@H]3c4ccc(O)cc4CC[C@H]3[C@@H]1CC[C@@H]2O`, for which the result in assay [1], in assay [2], in assay [3], in [4], in [5] and in assay [6] was inactive. Besides, the outcome in [7], in assay [8], in [9] and in assay [10] was inactive. Besides, the AC50 in assay [3] is 5.88 µM (active) [middle of 4 runs]; in assay [4], 27 µM (active); in assay [8], 26.5 µM (active) and 25.8 µM (active).
In the case of `CCCO[Si](OCCC)(OCCC)OCCC`, the result in assay [1], in assay [2], in assay [3], in assay [5], in assay [6] and in assay [7] was inactive. In addition, the compound was called inactive in [8], in assay [9] and in [10]. In addition, the AC50 in assay [4] was 42.2 µM (active).
Regarding `CCC=C(C)C=O`, the result in assay [1], in [2], in [4], in assay [5], in assay [6] and in [7] was inactive. Also, the call in [8], in [9] and in assay [10] was inactive. For the same compound, the concentration at half-maximal activity (AC50) in assay [3] was 24.7 µM (active).
For the compound `c1ccc2c(c1)-c1ccc3ccc4cccc5cc-2c1c3c45`, the outcome in assay [1], in assay [2], in [4], in [6], in assay [7] and in assay [8] was inactive. The outcome in assay [9] and in [10] was inactive. Moreover, the AC50 was 1.02 µM (active) in assay [3] and 0.163 µM (active) in assay [5].
Regarding `NC(=O)NC(N)=O`, the outcome in [1], in assay [2], in assay [3], in [4], in assay [5] and in assay [6] was inactive. The compound was classed as inactive in [7], in assay [8], in assay [9] and in [10].
With `CN(C)CCC=C1c2ccccc2CCc2ccccc21`, the outcome in assay [1], in assay [2], in assay [4], in [5], in assay [6] and in assay [8] was inactive. For the same compound, the outcome in assay [9] and in [10] was inactive. The AC50 in [3] was 13.2 µM (active); in assay [7] it was 45.3 µM (active).
As to `Cc1cccc(C)c1`, the result in [1], in assay [2], in assay [4], in assay [5], in assay [6] and in assay [7] was inactive. Also, the compound was called inactive in [8], in [9] and in assay [10]. The concentration at half-maximal activity (AC50) in assay [3] was 34.4 µM (active).

The values above are taken from PubChem BioAssay (EPA / NIEHS).
